Results as given in PubChem BioAssay (Tox21).
Records with an inconclusive call do not appear. Active and inactive are the calls of the source. Unless noted, the call rests on the fitted dose curve.

What was measured:
[1] = Nuclear factor erythroid 2-related factor 2/antioxidant responsive element (Nrf2/ARE) small molecule agonists: qHTS cell viability counter screen in human keratinocytes (AID 1919968; active means well fitted curve in the direction sought with a large enough effect in the repeat runs; an effect the other way counts as inactive or inconclusive; further: nearly all actives have a fitted effect of over 55% in size; further: potency means the concentration at half of the fitted maximal effect)
Procedure, shortened: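 Cells of the KeratinoSens line were plated at 1,500 per well and left for 5 h before compound transfer from DMSO stocks. After a 23 h incubation (37 C, 5% CO2), CellTiter-Fluor was added. Signal was taken as fluorescence intensity 1 h later.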

[2] = Nuclear factor erythroid 2-related factor 2/antioxidant responsive element (Nrf2/ARE) small molecule agonists: luciferase reporter gene qHTS assay in human keratinocytes (AID 1919969); further: nearly all actives have a fitted effect of over 35% in size; further: potency means the concentration at half of the fitted maximal effect
[3] = target: KiSS-1 receptor (Homo sapiens) (UniProt Q969F8); assay: Human kisspeptin (KISS1R) small molecule agonists, calcium flux assay in KISS1R-HEK293 cells (AID 1920064; active means well fitted curve in the direction sought with a large enough effect in the repeat runs; an effect the other way counts as inactive or inconclusive)
Sequence of KiSS-1 receptor (Homo sapiens) (Q969F8 whole entry, looked up): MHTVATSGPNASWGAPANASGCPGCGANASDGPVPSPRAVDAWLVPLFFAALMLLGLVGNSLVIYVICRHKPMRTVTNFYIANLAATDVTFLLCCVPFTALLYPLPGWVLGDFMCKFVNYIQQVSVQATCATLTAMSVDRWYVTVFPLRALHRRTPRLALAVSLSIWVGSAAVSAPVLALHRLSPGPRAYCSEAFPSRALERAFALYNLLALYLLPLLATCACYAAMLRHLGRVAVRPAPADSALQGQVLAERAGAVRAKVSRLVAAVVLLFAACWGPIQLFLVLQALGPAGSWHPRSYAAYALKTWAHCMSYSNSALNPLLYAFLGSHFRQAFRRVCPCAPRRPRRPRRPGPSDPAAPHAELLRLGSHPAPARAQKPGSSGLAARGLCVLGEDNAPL
Procedure, shortened: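 Cell line: HEK293, stable human KISS1R. Dye loading 1 h at 37 C after 18 h culture. Read: kinetic fluorescence, 480/540 nm, 3 min at 1 s intervals.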

[4] = G protein-coupled receptor (GPCR) small molecule agonists, calcium flux assay: HEK293 wild type cell line counter screen (AID 1920065)
Procedure, shortened: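 Tox21 10K compounds, 15 concentrations each in triplicate, pin-transferred in DMSO onto dye-loaded cells; kinetic read at 480/540 nm for 3 min, 1 s intervals.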

[5] = p53 small molecule agonists, cell-based qHTS assay with human liver microsomes (AID 1963577)
Procedure, shortened: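 Compounds act here after metabolic activation: human liver microsomes and NADPH, both at 0.5 mg/mL final, were co-added to p53RE-bla cells. Incubation ran 16 h at 37 C, followed by LiveBLAzer detection.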

[6] = p53 small molecule agonists, cell-based qHTS assay with rat liver microsomes (AID 1963578); further: potency means the concentration at half of the fitted maximal effect
Procedure, shortened: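 Read-out is beta-lactamase reporter fluorescence (LiveBLAzer, 2 h, room temperature, dark) in p53RE-bla cells treated 16 h at 37 C with compound, rat liver microsomes and NADPH, both 0.5 mg/mL final.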

[7] = p53 small molecule agonists, cell-based qHTS assay with rat liver microsomes: qHTS cell viability counter screen (AID 1963580); further: nearly all actives have a fitted effect of over 45% in size
Procedure, shortened: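 Cytotoxicity counter screen: intracellular ATP read by CellTiter-Glo luminescence in the p53 reporter wells. HCT-116 p53RE-bla cells were treated for 16 h at 37 C alongside rat liver microsomes and NADPH, each 0.5 mg/mL final.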

[8] = target: 5-hydroxytryptamine receptor 2A (Homo sapiens) (UniProt P28223); assay: 5-hydroxytryptamine receptor 2A (HTR2A) small molecule antagonists, cell-based qHTS assay (AID 1963586); further: nearly all actives have a fitted effect of over 45% in size; further: potency means the concentration at half of the fitted maximal effect
Sequence of 5-hydroxytryptamine receptor 2A (Homo sapiens) (P28223 whole entry, looked up): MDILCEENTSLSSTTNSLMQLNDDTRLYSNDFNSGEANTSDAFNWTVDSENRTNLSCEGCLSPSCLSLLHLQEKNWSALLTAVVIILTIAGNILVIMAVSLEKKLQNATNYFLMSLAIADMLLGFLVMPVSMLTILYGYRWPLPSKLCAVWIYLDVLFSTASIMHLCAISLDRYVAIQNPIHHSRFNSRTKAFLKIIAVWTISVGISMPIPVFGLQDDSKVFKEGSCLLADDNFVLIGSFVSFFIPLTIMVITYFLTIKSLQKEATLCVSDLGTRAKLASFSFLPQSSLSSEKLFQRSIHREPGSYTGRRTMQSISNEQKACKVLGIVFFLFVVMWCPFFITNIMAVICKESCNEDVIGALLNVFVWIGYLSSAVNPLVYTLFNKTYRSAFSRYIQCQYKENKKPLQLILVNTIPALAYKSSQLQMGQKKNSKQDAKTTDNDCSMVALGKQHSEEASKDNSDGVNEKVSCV
Procedure, shortened: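 CHO cells stably expressing human HTR2A were plated for 18 h at 37 C, then loaded with calcium dye for 1 h. Compounds were preincubated 5 min at room temperature before DOI (4 nM solution) was added. Kinetic fluorescence was read for 3 min.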

[9] = target: 5-hydroxytryptamine receptor 2A (Homo sapiens) (UniProt P28223); assay: 5-hydroxytryptamine receptor 2A (HTR2A) small molecule agonists, cell-based qHTS assay (AID 1963587); further: nearly all actives have a fitted effect of over 30% in size; further: potency means the concentration at half of the fitted maximal effect
Procedure, shortened: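 Kinetic calcium-flux fluorescence (2 min, 1 sec intervals) after compound addition in agonist mode. HTR2A-CHO cells were cultured 18 h, then dye-loaded 1 h at 37 C.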

[10] = target: Muscarinic acetylcholine receptor M1 (Homo sapiens) (UniProt P11229); assay: Cholinergic receptor muscarinic 1 (CHRM1) small molecule antagonists, cell-based qHTS assay (AID 1963588); further: nearly all actives have a fitted effect of over 40% in size
Sequence of Muscarinic acetylcholine receptor M1 (Homo sapiens) (P11229 whole entry, looked up): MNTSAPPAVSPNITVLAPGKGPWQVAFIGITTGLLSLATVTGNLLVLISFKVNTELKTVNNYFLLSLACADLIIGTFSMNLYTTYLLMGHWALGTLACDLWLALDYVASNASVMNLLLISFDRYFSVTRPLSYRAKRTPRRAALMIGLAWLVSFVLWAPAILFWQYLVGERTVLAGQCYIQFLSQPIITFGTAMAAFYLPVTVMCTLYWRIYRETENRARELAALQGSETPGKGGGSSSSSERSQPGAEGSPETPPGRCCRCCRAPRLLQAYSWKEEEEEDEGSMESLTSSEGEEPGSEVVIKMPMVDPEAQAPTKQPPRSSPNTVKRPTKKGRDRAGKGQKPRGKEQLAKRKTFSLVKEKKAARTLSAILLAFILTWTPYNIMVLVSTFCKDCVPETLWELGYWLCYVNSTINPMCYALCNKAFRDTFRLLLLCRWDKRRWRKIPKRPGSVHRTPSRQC
Procedure, shortened: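 Compounds were tested at 15 concentrations in three independent runs. Dye-loaded CHRM1-CHO cells were exposed 5 min at room temperature before stimulation by acetylcholine added at 50nM. Intracellular calcium was read kinetically on FDSS for 3 min.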

[11] = target: Muscarinic acetylcholine receptor M1 (Homo sapiens) (UniProt P11229); assay: Cholinergic receptor muscarinic 1 (CHRM1) small molecule agonists, cell-based qHTS assay (AID 1963589); further: nearly all actives have a fitted effect of over 35% in size
Procedure, shortened: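 Homogeneous fluorescence calcium flux, agonist mode. Human M1-expressing CHO cells; compound dosed at 15 concentrations, three independent runs; signal sampled every 1 sec.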

[12] = target: Beta-2 adrenergic receptor (Homo sapiens) (UniProt P07550); assay: Adrenergic beta2 receptor (ADRB2) small molecule antagonists, cell-based qHTS assay (AID 1963592); further: series mostly up to about 92 µM; nearly all actives have a fitted effect of over 50% in size
Sequence of Beta-2 adrenergic receptor (Homo sapiens) (P07550 whole entry, looked up): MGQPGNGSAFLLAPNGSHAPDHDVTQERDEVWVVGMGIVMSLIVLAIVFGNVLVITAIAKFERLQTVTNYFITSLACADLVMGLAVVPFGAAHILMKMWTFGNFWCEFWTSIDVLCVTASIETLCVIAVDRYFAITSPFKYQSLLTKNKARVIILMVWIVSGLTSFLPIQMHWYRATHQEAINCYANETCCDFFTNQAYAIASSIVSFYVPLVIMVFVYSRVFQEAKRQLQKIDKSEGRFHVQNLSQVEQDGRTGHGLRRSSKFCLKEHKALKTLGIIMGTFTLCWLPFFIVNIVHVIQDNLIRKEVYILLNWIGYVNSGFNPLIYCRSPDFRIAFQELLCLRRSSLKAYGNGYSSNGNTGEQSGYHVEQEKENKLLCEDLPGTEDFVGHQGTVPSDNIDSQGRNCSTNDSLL
Procedure, shortened: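 Assay format: CHO-ADRB2 cells, 18-20hr seeding at 37C/5% CO2, then compound plus 1nM isoproterenol agonist mix for 0.5hr RT. Homogeneous time-resolved fluorescence cAMP detection after 1hr, expressed as 665/615 nm ratio.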

[13] = target: D(2) dopamine receptor (Homo sapiens) (UniProt P14416); assay: Dopamine D2 receptor (DRD2) small molecule agonists, cell-based qHTS assay (AID 1963594); further: nearly all actives have a fitted effect of over 35% in size
Sequence of D(2) dopamine receptor (Homo sapiens) (P14416 whole entry, looked up): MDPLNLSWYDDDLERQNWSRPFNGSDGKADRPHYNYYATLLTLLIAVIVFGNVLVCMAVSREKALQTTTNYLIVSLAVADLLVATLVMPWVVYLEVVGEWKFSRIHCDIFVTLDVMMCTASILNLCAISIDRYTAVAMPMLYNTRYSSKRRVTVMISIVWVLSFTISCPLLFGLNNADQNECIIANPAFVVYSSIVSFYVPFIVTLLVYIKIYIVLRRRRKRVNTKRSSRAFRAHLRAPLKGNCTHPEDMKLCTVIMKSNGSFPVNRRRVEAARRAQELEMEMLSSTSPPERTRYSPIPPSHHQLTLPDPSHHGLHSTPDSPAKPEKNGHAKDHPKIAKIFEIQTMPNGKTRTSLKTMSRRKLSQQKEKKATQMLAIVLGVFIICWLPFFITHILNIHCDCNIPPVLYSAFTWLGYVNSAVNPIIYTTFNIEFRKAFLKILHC
Procedure, shortened: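 cAMP accumulation in DRD2-HEK293 cells measured by HTRF after 1 h detection; compounds added 10 min before NKH477 (200nM […]) forskolin-analogue stimulation, 30 min at room temperature, with Ro20-1724 present at 0.1 mM final.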

[14] = target: D(2) dopamine receptor (Homo sapiens) (UniProt P14416); assay: Dopamine D2 receptor (DRD2) small molecule antagonists, cell-based qHTS assay (AID 1963595; active means well fitted inhibition curve with a large enough effect in the signal ratio in the repeat runs, with a control signal flat; the % refers to the signal ratio)
Procedure, shortened: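 HEK293 cells stably expressing DRD2, preincubated with 0.1 mM Ro20-1724 and compounds 10 min, were stimulated with 200 nM NKH477 plus 12 nM quinpirole for 30 min at room temperature; cAMP measured by HTRF (665/620 nm).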

[15] = p53 small molecule agonists, cell-based qHTS assay with human liver microsomes: qHTS cell viability counter screen (AID 1963579); further: nearly all actives have a fitted effect of over 45% in size
Procedure, shortened: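 Cells carrying the p53 response-element beta-lactamase reporter are treated for 16 h at 37 C with test compounds in the presence of human liver microsomes and NADPH (both 0.5 mg/mL final); ATP-based CellTiter-Glo luminescence then reports viability.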

[16] = p53 small molecule agonists, cell-based qHTS assay: qHTS cell viability counter screen (AID 1963581); further: nearly all actives have a fitted effect of over 45% in size
Procedure, shortened: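 ATP content measured by luminescence in HCT-116 p53RE-bla cells treated 16 h at 37 C, same wells as the reporter screen.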

[17] = cAMP Responsive Elements (CRE) small molecule agonists, cell-based qHTS assay (AID 1963590)
Procedure, shortened: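 HEK 293T cells stably bearing CRE-bla were plated at 2,000 cells per well and rested 18 h. Compounds, positive controls or DMSO were added for 3 h at 37 C. LiveBLAzer B/G substrate was then loaded for 2 h at room temperature.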

[18] = cAMP Responsive Elements (CRE) small molecule antagonists, cell-based qHTS assay (AID 1963591; active means well fitted inhibition curve with a large enough effect in the signal ratio in the repeat runs, not every such curve was filed as active; the % refers to the signal ratio)
Procedure, shortened: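 First, CRE-bla HEK293T cells settled 18 h at 37 C. Next, compound and 0.25 uM final NKH477 were applied for 3 h. Last, LiveBLAzer B/G substrate was loaded for 2 h at room temperature.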

[19] = target: Beta-2 adrenergic receptor (Homo sapiens) (UniProt P07550); assay: Adrenergic beta2 receptor (ADRB2) small molecule agonists, cell-based qHTS assay (AID 1963593);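 further: CHO cells stably overexpressing human ADRB2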
Procedure, shortened: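 CHO cells stably over-expressing ADRB2 were plated overnight at 37C, then dosed with compounds plus a stimulation mix containing 100uM IBMX and 25uM Ro-20-1724 for 0.5hr at room temperature. cAMP was measured by HTRF competition, 1hr.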
On the % scale 0 is the no-effect control and ±100 the full control effect.

COCC(=O)O[C@]1(CCN(C)CCCc2nc3ccccc3[nH]2)CCc2cc(F)ccc2[C@@H]1C(C)C
inactive: Potency [2] | Potency [3] | Potency [4] | Potency [5] | Potency [6] | Potency [7] | Potency [9] | Potency [10] | Potency [11] | Potency [12] | Potency [13] | Potency [14]
active: Potency [1] 23.7 µM | Potency [8] 5.16 µM

CCC(C)C(C)=O (stereo not drawn)
inactive: Potency [1] | Potency [2] | Potency [3] | Potency [4] | Potency [15] | Potency [7] | Potency [16] | Potency [8] | Potency [9] | Potency [10] | Potency [11] | Potency [17] | Potency [18] | Potency [19] | Potency [13] | Potency [14]

O=C(O)CN(CCOCCOCCN(CC(=O)O)CC(=O)O)CC(=O)O
inactive: activity change, negative = cytotoxicity [1] -7.96% [at 0.349 µM] | activity, positive = activation [2] -0.157% [at 0.349 µM] | activation [3] -1.47% [at 0.29 µM] | activation [4] -0.598% [at 0.217 µM] | activity change, negative = cytotoxicity [15] 0.622% [at 0.249 µM] | activity change, negative = cytotoxicity [7] -3.51% [at 0.249 µM] | activity change, negative = cytotoxicity [16] -15.2% [at 0.249 µM] | activity, negative = inhibition [10] -20.9% [at 0.232 µM] | activation [11] -0.0666% [at 0.29 µM] | activation [17] -1.26% [at 0.349 µM] | activity change, negative = inhibition [12] 0.881% [at 0.349 µM] | activation [19] 0.525% [at 0.349 µM]

CCCc1c(OCCCOc2ccc(OCC(=O)O)cc2)ccc(C(C)=O)c1O
inactive: Potency [1] | Potency [2] | Potency [3] | Potency [4] | Potency [6] | Potency [8] | Potency [11] | Potency [12] | Potency [19] | Potency [13] | Potency [14]
active: Potency [9] 54.9 µM

Cc1ccc2nc(-c3ccc(N)cc3)sc2c1S(=O)(=O)O
active: Potency [2] 10.7 µM | Potency [6] 17.9 µM
inactive: Potency [1] | Potency [3] | Potency [4] | Potency [7] | Potency [16] | Potency [8] | Potency [9] | Potency [10] | Potency [11] | Potency [18] | Potency [12] | Potency [19] | Potency [13]

O=Cc1cc(O)ccc1Br
inactive: Potency [1] | Potency [3] | Potency [4] | Potency [15] | Potency [7] | Potency [16] | Potency [8] | Potency [10] | Potency [11] | Potency [17] | Potency [18] | Potency [12] | Potency [19] | Potency [13] | Potency [14]
active: Potency [2] 49.2 µM

CCCNC(C)(C)COC(=O)c1ccccc1
inactive: Potency [1] | Potency [2] | Potency [3] | Potency [4] | Potency [15] | Potency [7] | Potency [16] | Potency [8] | Potency [9] | Potency [11] | Potency [17] | Potency [18] | Potency [12] | Potency [13] | Potency [14]

NC(N)=NCCN1CCCCCCC1
inactive: activity change, negative = cytotoxicity [1] -3.49% [at 0.349 µM] | activity, positive = activation [2] 3.17% [at 0.349 µM] | activation [3] 0.591% [at 0.29 µM] | activation [4] 0.864% [at 0.217 µM] | activity change, negative = cytotoxicity [15] 14.9% [at 0.249 µM] | activity change, negative = cytotoxicity [7] 0.194% [at 0.249 µM] | activity change, negative = cytotoxicity [16] -15.6% [at 0.249 µM] | activation [17] -1.51% [at 0.349 µM] | activity change, negative = inhibition [18] 0.0219% [at 0.349 µM] | activity change, negative = inhibition [12] 5.36% [at 0.349 µM] | activation [19] 1.36% [at 0.349 µM] | activation [13] -6.8% [at 0.349 µM] | activity change, negative = inhibition [14] -0.0361% [at 0.348 µM]
